This passage reports Inhibition results from ChEMBL document CHEMBL4513146, “CO-ADD screening of Karazin Kharkiv National University (Ukraine) compounds”.

The test system of one test is Klebsiella pneumoniae. The conditions noted are these: Concentration 32 ug.mL-1;; ASSAY_TEST Inhibition of Bacterial Growth; detection method Absorption (OD600); MEDIA CAMHB; plate type 384well; NBS; CORNING #3640; time 18 hr.
The subject of another test is Candida albicans. The conditions noted are these: Concentration 32 ug.mL-1; ASSAY_TEST Inhibition of Fungal Growth; detection method Absorption (OD530).
Another test concerns Cryptococcus neoformans. The following applies: Concentration 32 ug.mL-1; ASSAY_TEST Inhibition of Fungal Growth; detection method Resazurin; Absorption (OD600-OD570); plate type 384well; NBS; CORNING #3640.

Entries with a potency or affinity are not part of this list.

Turning to `CC1CCCN(c2nccn3c(=O)n(CC(=O)Nc4ccc5c(c4)OCO5)nc23)C1` (stereo not given), the results for the Inhibition in the test on Klebsiella pneumoniae, in the test with Candida albicans and with Cryptococcus neoformans were 1.66%, -0.45% and -11.4%, respectively.

On to `Cc1cc(C)c(NC(=O)Cn2nc3c4c5c(sc4ncn3c2=O)CCCC5)c(C)c1`, for which the Inhibition in the test with Klebsiella pneumoniae was 7.2%; with Candida albicans, 39.7%; in the test on Cryptococcus neoformans, -18.32%.

Consider `Cc1ccc(NC(=O)Cn2nc3c4cc(-c5ccc(C)c(C)c5)nn4ccn3c2=O)cc1C`, for which the Inhibition is reported as 4.54% with Klebsiella pneumoniae, 4.1% in the test on Candida albicans and -9.03% with Cryptococcus neoformans.

Regarding `Cc1ccc(Oc2nccn3c(=O)n(CC(=O)Nc4ccccc4C(F)(F)F)nc23)cc1`, the Inhibition is listed as 6.49% in the test on Klebsiella pneumoniae, 0.6% in the test with Candida albicans and -7.72% in the test on Cryptococcus neoformans.

As to `CCCCc1ccc(NC(=O)Cn2c(=O)c3nnc(C(C)C)n3c3ccccc32)cc1`, the Inhibition is listed as 18.09% in the test with Klebsiella pneumoniae, -0.74% with Candida albicans and -30.75% with Cryptococcus neoformans.

With `CCOc1ccc(-n2ccn3c(SCC(=O)c4cc(C)c(C)cc4C)nnc3c2=O)cc1`, the Inhibition was 2.47% with Klebsiella pneumoniae, 2.99% with Candida albicans and -7.59% with Cryptococcus neoformans.

In the case of `Cc1c(Cl)cccc1-n1ccn2c(=O)n(Cc3ccccc3Cl)nc2c1=O`, the Inhibition with Klebsiella pneumoniae is listed as -1.96%; in the test on Candida albicans, -2.16%; in the test with Cryptococcus neoformans, -12.25%.

As to `N#CCn1nc2n(Cc3ccc(F)cc3)c(=O)c3ccccc3n2c1=O`, the results for the Inhibition with Klebsiella pneumoniae, in the test with Candida albicans and in the test with Cryptococcus neoformans were 3.36%, 3.09% and -7.73%, respectively.

Turning to `CC(C)CCn1c(=O)c2ccccc2n2c(=O)n(CC#N)nc12`, the Inhibition with Klebsiella pneumoniae is reported as 17.73%; in the test on Candida albicans, 2.65%; with Cryptococcus neoformans it was -29.58%.

As to `COc1cc(NC(=O)Cn2nc3c(Oc4ccccc4)nccn3c2=O)cc(OC)c1`, the Inhibition is given as 11.9% in the test with Klebsiella pneumoniae, -1.97% with Candida albicans and -7.5% with Cryptococcus neoformans.
